Source: PubChem BioAssay (EPA / NIEHS)
Several values for one entry are separate records, joined by “and”; a condition that tells them apart may be missing. Equal values may be shown once. Inconclusive results are not listed. The source holds several records for some structures; these can differ, active in one and inactive in another. Activity calls are given as the source filed them. Rule for the calls, unless noted: active = hit-call score of the fitted dose curve at least 0.9, where 1 is the maximum; inactive = score below 0.9.

Columns and labels:
[1] = molecular target: Nuclear respiratory factor 1 (Homo sapiens) (UniProt Q16656); experiment: ATG_NRF1_CIS: Attagene CIS-FACTORIAL HepG2 Assay for human Nuclear Respiratory Factor 1 (NRF1) Orphan Gene (AID 2282987); conditions: HepG2 NRF1 cis-element reporter, Attagene multiplex; actives raise or lower the signal
Outline: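 Transcriptional reporter readout, one component of a 52-endpoint multiplexed HepG2 panel. Exposure 24 h; mRNA detected via RT-PCR and fluorescent capillary electrophoresis; fitting in both directions against DMSO.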

[2] = ATG_NFI_CIS: Attagene CIS-FACTORIAL HepG2 Assay for human Nuclear Factor I (NFI) (AID 2282989); conditions: HepG2 cis-regulatory reporter, NFI response element transcription; actives raise or lower the signal
Outline: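 Reporter transcripts were measured by RT-PCR with fluorescent primer extension and capillary electrophoresis 24 h post-treatment. HepG2 cells carried transiently transfected cis-regulated reporter constructs reporting endogenous factor activity; gain or loss fitted against DMSO baseline.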

[3] = molecular target: Myc proto-oncogene protein (Homo sapiens) (UniProt P01106); experiment: ATG_Myc_CIS: Attagene CIS-FACTORIAL HepG2 Assay for human Myelocytomatosis (Myc) Proto-Oncogene Transcription Factor (AID 2282990); conditions: HepG2, Attagene cis-reporter transcription factor activity; actives raise or lower the signal
Outline: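 Fluorescence intensity of reporter-specific cDNA fragments, separated by capillary electrophoresis, gives the signal. Transfected HepG2 cells carrying cis-promoter reporter constructs are incubated with compound for 24 h; DMSO serves as baseline.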

[4] = ATG_NRF2_ARE_CIS: Attagene CIS-FACTORIAL HepG2 Assay for human Nuclear Factor Erythroid 2 Related Factor 2 (NFR2) response to Antioxidant Response Elements (ARE) (AID 2282992); conditions: HepG2 Attagene ARE/NRF2 reporter, transcription factor activity; actives raise or lower the signal;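 for AC50: reporter mRNA level measured by RT-PCR and capillary electrophoresis fluorescence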
Outline: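 HepG2 cells transiently transfected with multiplexed cis-regulated reporter transcription units measure endogenous transcription factor activity. Reporter mRNA at 24 h is quantified by RT-PCR, fluorescent labelling and capillary electrophoresis, with bidirectional fitting relative to DMSO.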

[5] = ATG_Oct_MLP_CIS: Attagene CIS-FACTORIAL HepG2 Assay for human Octamer-Binding Transcription Factor (Oct) (AID 2282993); conditions: HepG2 Attagene cis-factorial Oct reporter, mRNA; actives raise or lower the signal
Outline: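 Readout is reporter transcript level from RT-PCR with fluorescent primer extension and capillary electrophoresis, fitted in both directions against DMSO. Transfected HepG2 reporter units report endogenous factor activity after 24 h dosing.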

[6] = molecular target: Cellular tumor antigen p53 (Homo sapiens) (UniProt P04637); experiment: ATG_p53_CIS: Attagene CIS-FACTORIAL HepG2 Assay for human p53 Transcription Factor (AID 2282994); conditions: HepG2 p53 cis-element reporter, Attagene mRNA; actives raise or lower the signal
Outline: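 HepG2 cells transiently transfected with multiplexed cis-regulated reporter transcription units read endogenous TF activity. After 24 h compound exposure, reporter mRNA was quantified by RT-PCR, fluorescent labelling, HpaI digestion and capillary electrophoresis; bidirectional fits versus DMSO baseline.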

[7] = BSK_3C_TissueFactor: BioMAP Diversity Plus: 3C Assay for Tissue Factor Biomarker Activity (AID 2282997); conditions: BioMAP 3C HUVEC, tissue factor biomarker readout; actives raise or lower the signal
Outline: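 Values derive from bidirectional curve fitting against DMSO of Tissue Factor ELISA signals, taken 24 h after dosing primary human umbilical vein endothelial cells.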

[8] = BSK_3C_uPAR: BioMAP Diversity Plus: 3C Assay for Urokinase-type plasminogen activator receptor (uPAR) Biomarker Activity (AID 2282998); conditions: BioMAP 3C HUVEC, uPAR biomarker ELISA; actives raise or lower the signal
Outline: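 Cell-surface uPAR on HUVEC (3C system) read by ELISA at 24 h post-treatment, with DMSO as baseline and fitting in both directions. Parallel cultures stained with SRB to flag overt cytotoxicity.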

[9] = BSK_3C_VCAM1: BioMAP Diversity Plus: 3C Assay for Vascular cell adhesion molecule 1 (VCAM1) Biomarker Activity (AID 2282999); conditions: BioMAP 3C HUVEC, VCAM1 ELISA, cytokine-stimulated; actives raise or lower the signal
Outline: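 Human umbilical vein endothelial cells (3C system), biomarker read by ELISA 24 h after dosing; bidirectional fit against DMSO baseline. Cytotoxicity tracked by SRB total-protein staining in parallel cultures at biomarker time.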

[10] = BSK_4H_Eotaxin3: BioMAP Diversity Plus: 4H Assay for Eotaxin 3 Biomarker Activity (AID 2283000); conditions: primary human endothelial cells (HUVEC); actives raise or lower the signal;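 note: CCL26 protein level quantified by ELISA in parallel with SRB cytotoxicity check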
Outline: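 Endothelial primary cells (human umbilical vein) exposed to compound for 24 h. ELISA detection of Eotaxin-3.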

[11] = molecular target: human Peroxisome Proliferator-activated Receptor alpha (PPARa), PPARA (gene 5465) (UniProt Q07869); experiment: ATG_PPARa_TRANS: Attagene TRANS-FACTORIAL HepG2 Assay for human Peroxisome Proliferator-activated Receptor alpha (PPARa) (AID 2283001; active = hit-call score of the fitted dose curve at least 0.9, where 1 is the maximum;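 for AC50: potency for gain of reporter signal over DMSO so agonist or activator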)
Outline: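 Measures transcriptional activity of an exogenous chimeric PPARa-Gal4 protein in transiently transfected HepG2 cells after 24 h dosing. Reporter mRNA quantified via RT-PCR and capillary electrophoresis; DMSO served as negative control.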

[12] = molecular target: human Peroxisome Proliferator-activated Receptor delta (PPARd), PPARD (gene 5467) (UniProt Q03181); experiment: ATG_PPARd_TRANS: Attagene TRANS-FACTORIAL HepG2 Assay for human Peroxisome Proliferator-activated Receptor delta (PPARd) (AID 2283002; active = hit-call score of the fitted dose curve at least 0.9, where 1 is the maximum)
Outline: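 Fluorescence from capillary electrophoresis of labelled RT-PCR reporter fragments gives the signal; DMSO sets baseline. Cells: HepG2 transiently carrying GAL4-UAS reporter units plus chimeric nuclear receptor-Gal4 proteins, exposed to chemicals for 24 h.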

[13] = read-out: Intercellular Adhesion Molecule 1 (ICAM1), ICAM1 (gene 3383); experiment: BSK_3C_ICAM1: BioMAP Diversity Plus: 3C Assay for Intercellular Adhesion Molecule 1 (ICAM1) Biomarker Activity (AID 2283003); conditions: primary human endothelial cells (HUVEC); actives raise or lower the signal
Outline: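 Human vascular endothelial primary cells, 3C conditions, 24 h treatment. ICAM-1 by ELISA.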

[14] = molecular target: human Retinoic Acid Receptor beta (RARb), RARB (gene 5915) (UniProt P10826); experiment: ATG_RARb_TRANS: Attagene TRANS-FACTORIAL HepG2 Assay for human Retinoic Acid Receptor beta (AID 2283004; active = hit-call score of the fitted dose curve at least 0.9, where 1 is the maximum)
Outline: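 HepG2, transient MRTU transfection, NR–Gal4 chimera, 24 h treatment; RT-PCR plus CE fluorescence detection of reporter mRNA; gain of signal vs DMSO.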

[15] = BSK_3C_Proliferation: Cell Proliferation Assessment in the BioMAP Diversity Plus: 3C Assay (AID 2283006); conditions: primary human endothelial cells (HUVEC)
Outline: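 Proliferation of human vascular endothelial primary cells after 48 h dosing, quantified as SRB-stained protein at 560 nm relative to DMSO.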

[16] = molecular target: Peroxisome proliferator-activated receptor gamma (Homo sapiens) (UniProt P37231); experiment: ATG_PPARg_TRANS: Attagene TRANS-FACTORIAL HepG2 Assay for human Peroxisome Proliferator-activated Receptor-gamma (PPARg) (AID 2283007; active = hit-call score of the fitted dose curve at least 0.9, where 1 is the maximum)
Outline: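 Multiplexed reporter transcription units in HepG2, 24 h dosing, reporter transcripts quantified by fluorescent RT-PCR and capillary electrophoresis. Increase over DMSO scored.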

[17] = molecular target: Nuclear receptor subfamily 1 group I member 2 (Homo sapiens) (UniProt O75469); experiment: ATG_PXR_TRANS: Attagene TRANS-FACTORIAL HepG2 Assay for human Pregnane X Receptor (PXR) (AID 2283008; active = hit-call score of the fitted dose curve at least 0.9, where 1 is the maximum)
Outline: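 HepG2 cells transiently transfected with multiple reporter units, here a PXR-GAL4 chimera driving a GAL4-UAS reporter; 24 h compound exposure. Reporter mRNA measured by RT-PCR, FAM labelling and capillary electrophoresis; gain of signal fitted against DMSO baseline.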

[18] = ATG_NF_kB_CIS: Attagene CIS-FACTORIAL HepG2 Assay for human Nuclear Factor Kappa B (NF-kB) (AID 2282991); conditions: HepG2 Attagene cis-factorial NF-kB reporter mRNA; actives raise or lower the signal
Outline: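 HepG2, transient multi-reporter transfection, cis promoter elements (endogenous TFs). 24 h exposure. Total RNA → RT → PCR → 6-FAM label → HpaI → CE. Gain/loss vs DMSO.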

[19] = molecular target: human Retinoic Acid Receptor gamma (RARg), RARG (gene 5916) (UniProt P13631); experiment: ATG_RARg_TRANS: Attagene TRANS-FACTORIAL HepG2 Assay for human Retinoic Acid Receptor gamma (RARg) (AID 2283009; active = hit-call score of the fitted dose curve at least 0.9, where 1 is the maximum)
Outline: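 HepG2, RARg-GAL4 TRANS system, 24 h exposure; reporter mRNA by RT-PCR + CE fluorescence; increase over DMSO.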

Measured: AC50

Myc proto-oncogene protein (Homo sapiens), sequence (P01106 whole entry, looked up, the tested form may be a part): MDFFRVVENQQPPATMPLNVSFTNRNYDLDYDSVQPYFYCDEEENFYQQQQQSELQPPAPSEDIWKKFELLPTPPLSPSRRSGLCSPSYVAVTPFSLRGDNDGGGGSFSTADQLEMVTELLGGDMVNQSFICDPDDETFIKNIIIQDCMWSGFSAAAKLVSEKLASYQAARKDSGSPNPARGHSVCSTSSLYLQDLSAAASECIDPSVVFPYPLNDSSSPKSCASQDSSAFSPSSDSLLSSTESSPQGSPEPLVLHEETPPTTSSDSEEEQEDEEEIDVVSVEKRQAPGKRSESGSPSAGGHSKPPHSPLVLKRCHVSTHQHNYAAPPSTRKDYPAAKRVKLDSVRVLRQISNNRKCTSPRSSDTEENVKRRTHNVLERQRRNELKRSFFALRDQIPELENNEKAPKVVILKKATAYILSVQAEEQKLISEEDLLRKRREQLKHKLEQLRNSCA
Peroxisome proliferator-activated receptor gamma (Homo sapiens), sequence (P37231 whole entry, looked up): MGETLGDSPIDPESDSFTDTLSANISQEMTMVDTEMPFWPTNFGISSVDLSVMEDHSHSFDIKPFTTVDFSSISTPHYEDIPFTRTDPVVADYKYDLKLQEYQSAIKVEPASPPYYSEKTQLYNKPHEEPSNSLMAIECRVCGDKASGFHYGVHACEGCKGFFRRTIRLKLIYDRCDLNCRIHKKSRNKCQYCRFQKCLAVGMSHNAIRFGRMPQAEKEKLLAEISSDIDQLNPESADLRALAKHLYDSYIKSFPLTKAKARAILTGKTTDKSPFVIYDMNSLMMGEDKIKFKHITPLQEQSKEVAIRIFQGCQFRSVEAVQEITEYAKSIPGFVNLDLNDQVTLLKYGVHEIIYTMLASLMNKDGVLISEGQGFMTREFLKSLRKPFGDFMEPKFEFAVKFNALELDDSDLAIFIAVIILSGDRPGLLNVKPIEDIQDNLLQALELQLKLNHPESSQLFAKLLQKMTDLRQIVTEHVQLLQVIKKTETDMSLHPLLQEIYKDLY
human Peroxisome Proliferator-activated Receptor delta (PPARd), PPARD (gene 5467), sequence (Q03181 whole entry, looked up, the tested form may be a part): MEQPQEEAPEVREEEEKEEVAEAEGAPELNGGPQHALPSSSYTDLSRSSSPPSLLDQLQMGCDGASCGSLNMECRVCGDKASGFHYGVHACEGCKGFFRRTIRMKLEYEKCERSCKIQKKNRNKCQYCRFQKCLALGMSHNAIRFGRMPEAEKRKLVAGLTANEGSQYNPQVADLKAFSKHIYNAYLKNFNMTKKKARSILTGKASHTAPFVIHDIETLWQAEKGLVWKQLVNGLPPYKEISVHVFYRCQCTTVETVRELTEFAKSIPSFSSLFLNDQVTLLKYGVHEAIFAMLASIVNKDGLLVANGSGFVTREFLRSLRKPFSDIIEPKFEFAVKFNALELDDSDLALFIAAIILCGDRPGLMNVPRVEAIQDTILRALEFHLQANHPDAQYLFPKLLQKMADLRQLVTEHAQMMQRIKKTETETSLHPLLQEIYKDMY
human Peroxisome Proliferator-activated Receptor alpha (PPARa), PPARA (gene 5465), sequence (Q07869 whole entry, looked up, the tested form may be a part): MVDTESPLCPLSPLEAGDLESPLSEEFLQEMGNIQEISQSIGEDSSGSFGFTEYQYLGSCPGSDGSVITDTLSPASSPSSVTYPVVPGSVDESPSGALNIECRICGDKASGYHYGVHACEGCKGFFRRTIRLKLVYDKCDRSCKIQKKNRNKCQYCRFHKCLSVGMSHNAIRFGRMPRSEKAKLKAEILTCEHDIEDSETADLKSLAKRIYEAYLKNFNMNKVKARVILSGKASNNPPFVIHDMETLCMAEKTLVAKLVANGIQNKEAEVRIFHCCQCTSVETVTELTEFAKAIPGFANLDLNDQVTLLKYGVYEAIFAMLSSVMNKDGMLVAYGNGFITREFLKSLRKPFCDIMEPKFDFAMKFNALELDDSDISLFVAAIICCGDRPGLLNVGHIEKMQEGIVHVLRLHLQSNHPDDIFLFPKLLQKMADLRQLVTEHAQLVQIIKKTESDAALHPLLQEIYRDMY
Nuclear respiratory factor 1 (Homo sapiens), sequence (Q16656 whole entry, looked up): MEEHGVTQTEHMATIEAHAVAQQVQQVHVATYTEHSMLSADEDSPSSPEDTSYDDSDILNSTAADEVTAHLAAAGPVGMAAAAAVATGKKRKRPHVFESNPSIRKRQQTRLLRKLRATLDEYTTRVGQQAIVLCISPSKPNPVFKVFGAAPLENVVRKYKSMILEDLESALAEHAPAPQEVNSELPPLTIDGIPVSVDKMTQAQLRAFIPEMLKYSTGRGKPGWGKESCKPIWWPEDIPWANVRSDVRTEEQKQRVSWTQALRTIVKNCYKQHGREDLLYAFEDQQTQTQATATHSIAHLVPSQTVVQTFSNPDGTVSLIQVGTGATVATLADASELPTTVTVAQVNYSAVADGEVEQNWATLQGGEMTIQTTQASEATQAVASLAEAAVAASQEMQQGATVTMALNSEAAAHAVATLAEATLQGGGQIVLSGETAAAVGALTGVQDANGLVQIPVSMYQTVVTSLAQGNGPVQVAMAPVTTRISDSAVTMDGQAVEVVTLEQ
human Retinoic Acid Receptor gamma (RARg), RARG (gene 5916), sequence (P13631 whole entry, looked up, the tested form may be a part): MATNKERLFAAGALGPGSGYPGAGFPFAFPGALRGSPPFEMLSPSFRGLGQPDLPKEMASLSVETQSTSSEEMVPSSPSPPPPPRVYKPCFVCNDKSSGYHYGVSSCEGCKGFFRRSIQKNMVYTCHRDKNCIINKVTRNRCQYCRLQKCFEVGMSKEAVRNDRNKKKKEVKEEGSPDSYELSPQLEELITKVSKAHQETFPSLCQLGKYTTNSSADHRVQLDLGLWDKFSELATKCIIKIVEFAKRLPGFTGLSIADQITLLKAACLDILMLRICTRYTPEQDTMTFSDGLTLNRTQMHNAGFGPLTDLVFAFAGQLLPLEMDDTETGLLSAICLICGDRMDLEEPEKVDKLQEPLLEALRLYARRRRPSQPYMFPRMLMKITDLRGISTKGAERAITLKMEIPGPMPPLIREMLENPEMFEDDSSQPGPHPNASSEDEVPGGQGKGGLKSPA
Cellular tumor antigen p53 (Homo sapiens), sequence (P04637 whole entry, looked up): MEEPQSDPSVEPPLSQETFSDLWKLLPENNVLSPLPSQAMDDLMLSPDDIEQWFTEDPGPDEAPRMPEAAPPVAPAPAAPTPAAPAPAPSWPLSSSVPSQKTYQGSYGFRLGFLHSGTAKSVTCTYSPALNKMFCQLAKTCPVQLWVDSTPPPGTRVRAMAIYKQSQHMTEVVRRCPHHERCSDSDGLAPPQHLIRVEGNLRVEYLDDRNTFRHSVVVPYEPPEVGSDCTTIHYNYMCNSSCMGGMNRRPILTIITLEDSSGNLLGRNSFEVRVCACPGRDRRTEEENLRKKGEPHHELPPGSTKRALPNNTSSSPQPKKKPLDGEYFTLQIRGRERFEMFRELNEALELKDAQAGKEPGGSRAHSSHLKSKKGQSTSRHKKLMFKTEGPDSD
Nuclear receptor subfamily 1 group I member 2 (Homo sapiens), sequence (O75469 whole entry, looked up, the tested form may be a part): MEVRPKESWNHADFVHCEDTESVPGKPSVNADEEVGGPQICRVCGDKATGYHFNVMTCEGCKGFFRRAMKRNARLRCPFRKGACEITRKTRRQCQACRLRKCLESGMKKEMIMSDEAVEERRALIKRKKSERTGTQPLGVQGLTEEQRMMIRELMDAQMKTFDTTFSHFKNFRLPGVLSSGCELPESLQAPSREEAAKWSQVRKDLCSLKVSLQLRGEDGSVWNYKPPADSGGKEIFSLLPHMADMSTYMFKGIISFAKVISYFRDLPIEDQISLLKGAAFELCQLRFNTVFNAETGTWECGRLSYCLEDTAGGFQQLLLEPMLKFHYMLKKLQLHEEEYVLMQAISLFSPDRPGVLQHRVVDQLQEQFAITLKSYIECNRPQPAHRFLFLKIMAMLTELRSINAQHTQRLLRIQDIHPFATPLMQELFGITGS
human Retinoic Acid Receptor beta (RARb), RARB (gene 5915), sequence (P10826 whole entry, looked up, the tested form may be a part): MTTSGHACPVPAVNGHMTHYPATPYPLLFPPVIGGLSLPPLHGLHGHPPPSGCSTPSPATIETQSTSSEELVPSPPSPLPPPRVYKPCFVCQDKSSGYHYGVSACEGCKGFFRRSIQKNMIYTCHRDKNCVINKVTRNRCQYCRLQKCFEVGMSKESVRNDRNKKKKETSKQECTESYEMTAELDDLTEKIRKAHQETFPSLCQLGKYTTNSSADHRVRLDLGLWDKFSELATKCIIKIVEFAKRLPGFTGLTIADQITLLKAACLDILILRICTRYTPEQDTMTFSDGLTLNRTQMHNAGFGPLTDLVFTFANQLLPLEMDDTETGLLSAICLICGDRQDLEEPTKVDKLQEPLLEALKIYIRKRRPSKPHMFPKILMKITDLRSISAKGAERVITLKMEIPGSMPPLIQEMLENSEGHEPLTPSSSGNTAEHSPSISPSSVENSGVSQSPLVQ

OC1CCC(C2CCCCC2)CC1 (centres undefined)
active: [4] 140 µM [middle of 4 runs] | [17] 23.9 µM
inactive: [1] | [2] | [3] | [5] | [6] | [7] | [8] | [9] | [10] | [11] | [12] | [13] | [14] | [15] | [16] | [17]

COCC(C)OCC(C)O (centres undefined)
not listed: [11] | [14] | [17]
inactive: all other assays above

CC(C)(C)CC(C)(C)c1ccc(O)c(-n2nc3ccccc3n2)c1
active: [4] 36.4 µM | [5] 78.5 µM | [17] 3.65 µM
not listed: [11] | [14]
inactive: all other assays above

CCCCC(CC)COC(=O)CCCCC(=O)OCc1ccccc1 (centres undefined)
active: [17] 17.8 µM
not listed: [14] | [18]
inactive: all other assays above

c1ccc2c(c1)ccc1ccccc12
active: [7] 3.97 µM
not listed: [11] | [14]
inactive: all other assays above

CCCCCCC(=O)O
not listed: [12] | [14] | [16] | [18] | [19]
inactive: all other assays above

CCCCCCCCC(=O)O
active: [11] 11.4 µM and 41.6 µM
not listed: [12] | [14] | [16] | [18]
inactive: all other assays above
